Only some compounds are listed: those with a hit (about 5.8% of all), similar ones and a draw of the others.
PK Bst: modulators of Bacillus stearothermophilus pyruvate kinase | purified pyruvate kinase, luminescence ATP production; ribose 5-phosphate activator present at AC10 | actives 1.2% (n = 51,000) | Potency, µM | AID 361; in the data active = potency below about 11 µM; inconclusive = mostly about 12 µM to 25 µM;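 the screen sought inhibitors and activators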;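 note: scaled between full activation by ribose 5 phosphate and full inhibition by luteolin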
HEK293 cAMP cs: parental HEK293 cAMP activation (counter-screen); actives 2.5% (n = 73,000); parental HEK293 CNG cAMP sensor, membrane potential fluorescence; AID 938; Potency, µM (highest dose often 57.1 µM), inactives show top-dose activation, most hits filed as activators; note: % of control where 0% means no effect; nearly all actives have a fitted effect of over 55% in size
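Parental HEK 293 cells stably expressing a cAMP-gated CNG channel were loaded with membrane potential dye containing 100 uM RO 20-1724 for 60 min. Compound added for 30 min; depolarization read as fluorescence intensity at 590 nm.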
FLuc inh: inhibitors of firefly luciferase; P08659; purified firefly luciferase, luminescence, 8 min; actives 2.2% (n = 72,000); Potency, µM (titrated, usually from 57.1 µM), without a hit: top-dose activity change, negative = inhibition, most hits filed as inhibitors; note: % is set by controls: 0 for no effect and ±100 for the full control effect; nearly all actives have a fitted effect of over 40% in size
Target sequence (P08659 whole entry, looked up): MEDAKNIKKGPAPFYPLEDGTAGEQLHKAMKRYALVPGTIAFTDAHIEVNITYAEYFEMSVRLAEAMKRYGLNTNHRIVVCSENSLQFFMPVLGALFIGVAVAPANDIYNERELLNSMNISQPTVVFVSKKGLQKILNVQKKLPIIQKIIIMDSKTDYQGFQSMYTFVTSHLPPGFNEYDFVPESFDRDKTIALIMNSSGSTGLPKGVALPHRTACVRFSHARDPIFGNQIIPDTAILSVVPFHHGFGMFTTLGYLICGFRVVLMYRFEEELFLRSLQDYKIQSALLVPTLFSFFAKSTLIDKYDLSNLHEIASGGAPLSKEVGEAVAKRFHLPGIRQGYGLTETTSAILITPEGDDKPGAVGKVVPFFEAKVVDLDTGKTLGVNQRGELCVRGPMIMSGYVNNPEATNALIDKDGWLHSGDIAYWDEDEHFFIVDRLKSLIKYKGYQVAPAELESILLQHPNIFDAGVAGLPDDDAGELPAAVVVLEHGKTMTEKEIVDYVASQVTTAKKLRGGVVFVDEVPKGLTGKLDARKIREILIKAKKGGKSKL
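Inhibition of light generation by firefly luciferase from ATP and luciferin was profiled with concentration-response curves per sample, ATP held at 10 uM within the enzyme's linear range. Plates were read by luminescence after an 8-minute ambient incubation.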
GBA mod: modulators of human glucocerebrosidase. Potency, µM. P04062. AID 360. purified enzyme, resorufin glucoside fluorescence (screen aimed at inhibitors), 20 min. actives 1.1% (n = 48,000); in the data active = potency below about 15 µM; inconclusive = mostly about 16 µM to 33 µM;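 note: the screen sought inhibitors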
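Normal human glucocerebrosidase (0.2 nM final) was assayed with resorufin β-D-glucopyranoside (30 uM final) in 50mM citric acid/KH2PO4, 10mM sodium taurocholate, 0.01% tween-20, pH 5.9. Compounds were titrated; fluorescence (Ex 548, Em 600) read after 20 min at RT.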
TSHR agonist: agonists of human thyroid stimulating hormone receptor | P16473 | actives 0.48% (n = 73,000) | Potency, µM (top dose mostly 57.1 µM), for inactives: top-dose activation, usual class: activators | HEK293-CNG-TSHR cells (CNG channel as cAMP sensor), membrane potential dye, cAMP | AID 926; active = well fitted activation curve with a large enough effect in the main read-out, with a control signal flat, not every such curve was filed as active; inconclusive = small, poorly fitted or top-dose-only effect, or a change in a side signal; inactive = no such curve, though single readings can be large or run the other way; % of control where 0% means no effect;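 note: the control signal comes from parental cells without the receptor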
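HEK 293 cells stably expressing TSHR and a modified CNG channel, with CNG-only parental cells as counterscreen, were preloaded 60 min at room temperature with membrane potential dye containing 100 uM RO 20-1724. Compound exposure was 30 min, and depolarization was read as fluorescence at 590 nm.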
Starred values were filed as active, the others as inactive; i = inactive; ? = inconclusive; . = no result given; [ ] = another dose, or the depositor's remark. Unless noted, calls come from the whole dose curve; as a rule, active = well fitted curve in the direction sought with a large enough effect; inconclusive = small, poorly fitted or top-dose-only effect, or another doubt; inactive = no such curve, though single readings can be large; an effect the other way counts as inactive or inconclusive. Potency is the fitted concentration of half-maximal effect.

SMILES	PK Bst	HEK293 cAMP cs	FLuc inh	GBA mod	TSHR agonist
O=C(O)CCC(=O)c1ccc(Cl)cc1	.	14%[11.4 µM]	-1%[11.4 µM]	.	-3%[11.4 µM]
COC(=O)C(C(=O)OC)C1O[C@@]23COCCC2(C)C3c2ccccc21 (stereo not given in full)	.	9%[11.4 µM]	.	.	19%[11.4 µM]
CN(C)/C=N/c1nc2ccc3c(c2s1)CCCC3	i	15%	10µM*	>77	7%
Cn1c(-c2ccc(Br)o2)nc2ccccc21	?	?	7.9µM*	>77	?
COc1cccc(-c2nc(Cc3ccc(OC)c(OC)c3)no2)c1	.	25µM*	0%	.	?
COc1ccc(C(=O)N2CCC[C@@]3(CCN(Cc4ccccc4OC)C3)C2)cc1	.	16µM*	1%[11.4 µM]	.	?
Cc1cccc2nc(CSCc3ccco3)cn12	.	4%	25µM*	>77	1%
Cc1cc(N2CCOCC2)nc2ccc(NC(=O)CCC(=O)N3CCC(C)CC3)cc12	.	-2%	-19%	1.7*	5%
O=C1[C@H]2[C@H]3[C@H](O)[C@H](O)C/C(=N/OCc4ccccc4)[C@H]3CC[C@@H]2C(=O)N1Cc1ccc2c(c1)OCO2	.	-1%[11.4 µM]	0%[11.4 µM]	.	2%[11.4 µM]
CC[C@H](C)[C@@H]1O[C@]2(CC[C@@H]1C)C[C@H]1C[C@H](CC=C(C)[C@@H](O[C@H]3C[C@H](OC)[C@H](O[C@H]4C[C@H](OC)[C@H](O)[C@H](C)O4)[C@H](C)O3)[C@@H](C)C=CC=C3CO[C@@H]4[C@@H](O)C(C)=C[C@H](C(=O)O1)[C@@]34O)O2	.	-10%	-2%	.	.
C[C@@H](C(=O)N[C@@H](CO)Cc1ccccc1)[C@H]1C[C@]1(C)[C@H](NC(=O)OCc1ccccc1)c1ccccc1	.	10µM*	.	.	?
Cn1c(=O)c(-c2cc(F)cc(F)c2)nc2cncnc21	.	15%	2%[11.4 µM]	.	.
CC1CCc2nc(NC(=O)Cc3cccs3)sc2C1 (stereo not given)	.	0%	-25%	>77	-17%
COc1ccc2cc3cc(C(=O)NCCN4CCN(Cc5ccccc5)CC4)oc3nc2c1	?	?	-1%	>77	?
COc1cc(=O)n(C)c2cc(N(C)C)ccc12	4.9*	-4%	-3%	.	-8%
CCn1c(NC(=O)c2cccs2)nc2ccccc21	.	16µM*	-21%	>77	?
CCCCOc1ccc(C(=O)Nc2ccncc2)cc1	.	28%	-17%	6.2*	29%
CCCCN(C)C(=O)CCC(=O)Nc1ccc2nc(N3CCOCC3)cc(C)c2c1	>11	0%	-26%	0.71*	1%
COc1ccccc1CNc1ncncc1-c1ccc2c(c1)OCO2	.	?	1%[2.29 µM]	.	?
CC1CCC2C(=O)OC(CN3C(=O)c4ccccc4C3=O)CN2C1c1ccc(Br)cc1 (stereo not given)	.	22%[11.4 µM]	.	.	10%[11.4 µM]
COc1ccc(CCn2c(C)cc(C(=O)CSc3nnc(N)s3)c2C)cc1	>57	25µM*	-2%	>77	?
CC(C)n1c(CNC(=O)c2ccccc2)nc2ccccc21	>57	-2%	1%	8.4*	3%[11.4 µM]
CCOC(=O)c1sc(NC(=O)CSc2nnnn2-c2ccc(C)c(C)c2)nc1C	>57	27%	0%	>77	19%
CCCCOC(=O)Nc1ccc(N2CCOCC2)cc1	.	9%	-16%	.	7%
CCCCCCCCCCCCCCC/C=C\[C@H](O)[C@@H](NC(=O)CCCCCCCCCCCCC)OC (tested in a mixture with another compound)	.	5%	-1%	.	5%
SMILES	PK Bst	HEK293 cAMP cs	FLuc inh	GBA mod	TSHR agonist
COCCn1nnnc1C(c1ccccc1OC)N1CCN(c2ccccc2F)CC1 (stereo not given)	>57	7.9µM*	-2%	>77	?
C#CCCCO/N=C1/C[C@@H](O)[C@@H](O)[C@@H]2[C@@H]3C(=O)N(Cc4ccc5c(c4)OCO5)C(=O)[C@H]3CC[C@@H]12	.	6%[11.4 µM]	1%[11.4 µM]	.	18%[11.4 µM]
COc1ccc(CN(C)CCc2ccccn2)cc1OC	>57	4%	1%	>77	5%
FC(F)(F)c1ccccc1-c1cncnc1NCc1cccs1	.	?	4%[2.29 µM]	.	?
CCc1cc(C(C)=O)c(O)cc1OCCCCCC(C)(C)c1nn[nH]n1	.	20µM*	.	.	?
COc1ccc(-c2cn3c(C)c(C(=O)Nc4cccc(NC(C)=O)c4)sc3n2)cc1	>11	14%	13µM*	?	13%
COc1ccc(NC(=O)CN(c2ccc(C)cc2)S(=O)(=O)c2c(C)nn(C)c2C)cc1OC	>57	1%	2%	>77	16%
Cc1ccc(NC(=O)c2ccccc2O)cc1	6.3*	9%	5µM*	>77	-4%
COC(=O)c1ccc(C(NC(=O)OCc2ccccc2)/C(=C/[C@@H](C)C(=O)NCC2CC2)c2cccnc2)cc1 (stereo not given in full)	.	15%	.	.	19%
Cc1ccccc1-c1cncnc1NCc1cccs1	.	16µM*	1%[2.29 µM]	.	?
COCCNC(=O)C(c1ccccc1C)N(CCOC)C(=O)Cn1nnc2ccccc21 (stereo not given)	>57	11%	2%	>77	1%
COC(=O)N1CCC2(CCCN(c3ccccn3)C2)CC1	.	?	1%[11.4 µM]	.	?
COC(=O)c1ccc(-c2cc(C(=O)O)c3cc4c(cc3n2)OCCO4)cc1	?	7%	3.2µM*	>77	14%
COc1cc2nc(N3CC=[N+](C(=O)c4ccco4)CC3)nc(N)c2cc1OC	.	-2%	0%	.	-1%
CCCC=O	.	-5%	.	.	-6%
Cc1cc(C)n(CCOC(=O)c2sc3ccccc3c2Cl)n1	i	28%	16µM*	>15	.
COc1ccc(C(C)=O)cc1CSc1nc2ccccc2o1	>57	25µM*	0%	>77	?
C=CC[C@@H]1C=C[C@@H](O/N=C\[C@@H](OC)[C@H](C)/C=C\CC(=O)OC)[C@@H](CO)O1	.	-4%[11.4 µM]	-1%[11.4 µM]	.	6%[11.4 µM]
FC(F)(F)c1ccccc1-c1ccc2ncnc(NC3CC3)c2c1	.	32µM*	-1%[2.29 µM]	.	?
Cc1ccc(NC(=O)c2noc3c2CCCCC3)cc1	.	-1%	13µM*	>77	-11%
COC(=O)C1=C(C)N(Cc2ccccc2)[C@]23O[C@](C(=O)OC)(C(=O)N2C1c1ccccc1)C(c1ccccc1)C3C(=O)c1ccccc1 (stereo not given in full)	.	5%[11.4 µM]	.	.	4%[11.4 µM]
Cc1cccc(OCCn2c(NC(=O)c3ccco3)nc3ccccc32)c1	>57	32µM*	-9%	>77	?
COc1cccc(-c2cc(C(=O)N3CCCCCC3)no2)c1	.	17%	7.9µM*	.	.
CC(=O)c1cccc(NC(=O)c2cc(-n3cnnc3)ccc2Cl)c1	>57	2%	1%	>77	2%
O=C(Nc1cnc2ccccc2c1)N1CCCCC1	.	3%	10µM*	.	3%

Screening results: PubChem BioAssay, National Center for Advancing Translational Sciences (NCATS)
